PubChem BioAssay (Tox21)
Results filed as inconclusive are left out. Calls of active or inactive are those of the source. Calls come from the whole dose curve; as a rule, active = well fitted cell-killing curve with a large enough effect in the repeat runs; inconclusive = weak or mixed curves, or effect the other way; inactive = flat fitted curve, though single readings scatter.

assay: qHTS assay to identify small molecule antagonists of the constitutive androstane receptor (CAR) signaling pathway - cell viability counter screen (AID 1224837); details: HepG2-CYP2B6-hCAR viability, CellTiter-Fluor, 23 h, co-treated with 50 nM CITCO; series mostly up to 92.4 µM; activity change, negative = cytotoxicity: at the top concentration; note: nearly all actives have a fitted effect of over 45% in size
Source text: National Center for Advancing Translational Sciences [NCATS]
NIH Chemical Genomics Center [NCGC]
U.S. Environmental Protection Agency [EPA]
National Institutes of Environmental Health Sciences [NIEHS]
National Toxicology Program [NTP]
U.S. Food and Drug Administration [FDA]
The constitutive androstane receptor (CAR) is a nuclear receptor which regulates multiple drug metabolizing enzymes (DMEs) and transporters. Activating CAR will generally increase the transcription and subsequent translation of CYP2B6 and CYP3A4. These two DMEs represent about 50% of the drug metabolizing potential in the body. When CAR is deactivated, the metabolizing potential in the body will decrease, subsequently increasing the toxicity in the body or lowering the therapeutic potential of a pro-drug. Recently, there have also been studies performed indicating CARs role in energy metabolism and cancer therapy. Therefore, inhibiting CARs activity could have a potential effect on diabetes and cancer. Identifying environmental toxins and compounds which modulate CAR, through the use of the Tox21 10K compound collection, will be an important step in determining the toxicity and potential therapeutic effects these factors will have on the human body. To differentiate true CAR antagonists from cytotoxic substances, the assay is multiplexed with a cell viability assay.
Tox21 Assay Protocol Summary:
A double-stable (hCAR and CYP2B6-2.2kb) transfected cell line, derived from human hepatoma (HepG2) cells, was utilized for the duration of the quantitative high-throughput screens. The HepG2-CYP2B6-hCAR cells were dispensed at 2500 cells/4 uL/well in 1536-well white solid bottom plates using a Multidrop Combi. After the assay plates were incubated at 37 C/5% CO2 for 4 hrs, 23 nL of compounds at 15 concentrations (from 5-48 columns) or positive control (from 1 to 4 columns) were transferred to the assay plates using a Pintool station. One uL of CITCO (final concentration = 50 nM) was added, using a Flying Reagent Dispenser, inside each well. After a 23 hr incubation period at 37 C/5% CO2, 1 uL of CellTiter-Fluor reagent was added into each well of the assay plates using a Flying Reagent Dispenser. The fluorescence intensity in the plates was then measured using a ViewLux plate reader.
% is set by controls: 0 for no effect and ±100 for the full control effect; potency is the fitted concentration of half-maximal effect.

Row | Compound | activity change, negative = cytotoxicity | Potency
1 | O=C(c1ccccc1)c1ccc(Cl)cc1 | 4.65% (inactive) | –
2 | CC(O)(c1ccc(Cl)cc1)c1ccc(Cl)cc1 | -23.5% (inactive) | –
3 | N#Cc1nc(Cl)c(Cl)c(Cl)c1Cl | – | 27.3 µM (active)
4 | CCOC(=O)[C@H](C)O | 4.72% (inactive) | –
5 | CC1CCC(C(C)(C)O)CC1 (stereo not given) | -0.601% (inactive) | –
6 | CC1=C(/C=C/C(C)=C/C=C/C(C)=C\C(=O)O)C(C)(C)CCC1 | -17.2% (inactive) | –
7 | O=C(O)C[C@H](O)C[C@H](O)/C=C/c1c(C2CC2)nc2ccccc2c1-c1ccc(F)cc1 | -0.918% [at 19 µM] (inactive) | –
8 | CCc1c(C)cc(N)c(CC)c1N | 3.57% (inactive) | –
9 | COc1c(Br)cc(Br)c(C)c1Br | 4.2% (inactive) | –
10 | O=C1CCC(=O)N1 | -6.5% (inactive) | –
11 | NCc1cccc(C2CCN(C(=O)c3ccc(C#Cc4ccccc4F)o3)CC2)c1 | – | 68.6 µM (active)
12 | CCOC(=O)C1=NN(c2ccc(Cl)cc2Cl)C(C)(C(=O)OCC)C1 (stereo not given) | 0.477% (inactive) | –
13 | C=CC(C)(C)O | -3.45% (inactive) | –
14 | CCC(O)CO (stereo not given) | -4.57% (inactive) | –
15 | CCCC(C)C=O (stereo not given) | -0.0385% (inactive) | –
16 | Cn1ccnc1 | 1.91% (inactive) | –
17 | Nc1ccc(Oc2cccc(Oc3ccc(N)cc3)c2)cc1 | -2.94% (inactive) | –
18 | CC/C=C\C/C=C\C/C=C\CCCCCCCC(=O)OC | -20.6% (inactive) | –
19 | CCCCNc1ccc(NCCCC)c2c1C(=O)c1ccccc1C2=O | 5.61% [at 19 µM] (inactive) | –
20 | CCSCC | 2.35% (inactive) | –

Row | Compound | activity change, negative = cytotoxicity | Potency
21 | CC(=O)Nc1ccc(N=Nc2cc(C)ccc2O)cc1 | -9.18% (inactive) | –
22 | NC(=O)C1CO1 (stereo not given) | -7.11% (inactive) | –
23 | C=C(C)CCO | -0.129% (inactive) | –
24 | C1=CCCC1 | -8.06% (inactive) | –
25 | CC(=O)[C@]1(O)Cc2c(O)c3c(c(O)c2[C@@H](O[C@H]2C[C@H](N)[C@H](O)[C@H](C)O2)C1)C(=O)c1ccccc1C3=O | – | 2.11 µM (active)
26 | C=CC(=O)OCC(Br)CBr (stereo not given) | 0.144% (inactive) | –
27 | O=C1OC(=O)c2cc(-c3ccc4c(c3)C(=O)OC4=O)ccc21 | 2% (inactive) | –
28 | C=CCc1cc(S(=O)(=O)c2ccc(O)c(CC=C)c2)ccc1O | -19.8% (inactive) | –
29 | O=C1C=CC(=O)N1c1cccc(N2C(=O)C=CC2=O)c1 | – | 61.1 µM (active)
30 | COc1cc(/C=C/C(=O)CC(=O)/C=C/c2ccc(O)c(OC)c2)ccc1O | – | 24.5 µM (active)
31 | CCn1c2ccccc2c2ccccc21 | -1.23% (inactive) | –
32 | COc1ccc(OC)c(N=Nc2c(O)ccc3ccccc23)c1 | – | 24.3 µM (active)
33 | O=C(NCc1ncc(C(F)(F)F)cc1Cl)c1c(Cl)cccc1Cl | -7.82% (inactive) | –
34 | CCCCCCCCCCCC(=O)Cl | -6.64% (inactive) | –
35 | CN(C[C@@H](CC[N+]12CCC(C3CCCCC3)(CC1)CC2)c1ccc(Cl)c(Cl)c1)C(=O)c1cc(C(F)(F)F)cc(C(F)(F)F)c1 | – | 68.6 µM (active)
36 | Clc1ccc2c(Cl)ccnc2c1 | 0.0229% (inactive) | –
37 | Oc1ccc2c(c1)CCC2 | -0.147% (inactive) | –
38 | Clc1cccc(Cl)n1 | 0.673% (inactive) | –
39 | O[Si](c1ccccc1)(c1ccccc1)c1ccccc1 | -15.9% (inactive) | –
40 | Oc1ccc(Cl)cc1C1CCCC1 | -6.01% (inactive) | –
